According to PubChem BioAssay AID1159580 (chemical genetic matrix, 2015):
Values joined by “and” are separate entries in the source; they are usually repeats but may differ in a detail not shown here. Equal entries are not always repeated. Out of some 5,500 compounds screened, about 2,000 (36%) were called active. Not shown: some 18% with an inconclusive outcome. Rule as the data show it: active = normalized growth mostly below about 0.91 (no sharp cut-off); inconclusive = no clear call, values can overlap the other calls; inactive = mostly above about 0.92. The list shows a part of the results.

Assay: chemical genetic growth profiling, strain panel (AID 1159580);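 also: tested at 20 µM; growth read once vehicle control cultures reached saturation at 30 °C; 1 = growth at the plate median or of vehicle wells; lower values mean less growth of the strain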
Conditions: S. cerevisiae deletion strains, growth OD

Measured: normalized growth

CC(=O)OCC(=O)[C@@]12OC3(CCCC3)O[C@@H]1CC1C3CCC4=CC(=O)C=C[C@]4(C)[C@@]3(F)[C@@H](O)C[C@@]12C (stereo partly specified)
inactive: locus YAL013W, strain DEP1, stronger effect = lower value 1.02 | locus YAL021C, strain ccr4, stronger effect = lower value 1.01 | locus YAL026C, strain drs2, stronger effect = lower value 1.02 | locus YAL030W, strain snc1, stronger effect = lower value 1.02 | locus YBL061C, strain skt5, stronger effect = lower value 1.03 | locus YBR009C, strain hhf1, stronger effect = lower value 1.01 | locus YBR021W, strain FUR4, stronger effect = lower value 1.02 | locus YBR023C, strain chs3, stronger effect = lower value 1.01 | locus YBR171W, strain sec66, stronger effect = lower value 1.02 | locus YBR229C, strain ROT2, stronger effect = lower value 1.02 | locus YBR231C, strain swc5, stronger effect = lower value 1.02 | locus YBR279W, strain paf1, stronger effect = lower value 1.01 | locus YCL011C, strain gbp2, stronger effect = lower value 1.02 | locus YCL016C, strain dcc1, stronger effect = lower value 1.01 | locus YCL029C, strain bik1, stronger effect = lower value 0.985 | locus YCL069W, strain vba3, stronger effect = lower value 1.02 | locus YCR088W, strain abp1, stronger effect = lower value 1.02 | locus YDL005C, strain med2, stronger effect = lower value 1.02 | locus YDL035C, strain GPR1, stronger effect = lower value 1.01 | locus YDL040C, strain nat1, stronger effect = lower value 1.02 | locus YDL074C, strain BRE1, stronger effect = lower value 0.972 | locus YDL101C, strain DUN1, stronger effect = lower value 1.01 | locus YDL134C, strain PPH21, stronger effect = lower value 1.01 | locus YDL185W, strain tfp1, stronger effect = lower value 1 | locus YDL192W, strain arf1, stronger effect = lower value 1 | locus YDR001C, strain nth1, stronger effect = lower value 1.02 | locus YDR069C, strain doa4, stronger effect = lower value 1.01 | locus YDR101C, strain arx1, stronger effect = lower value 0.984 | locus YDR137W, strain rgp1, stronger effect = lower value 1.02 | locus YDR150W, strain NUM1, stronger effect = lower value 1.02 | locus YDR159W, strain sac3, stronger effect = lower value 1.02 | locus YDR162C, strain NBP2, stronger effect = lower value 1.02 | locus YDR195W, strain ref2 1.03 | locus YDR297W, strain sur2, stronger effect = lower value 1.02 | locus YDR318W, strain mcm21, stronger effect = lower value 1 | locus YDR334W, strain swr1, stronger effect = lower value 1.02 | locus YDR335W, strain msn5, stronger effect = lower value 1.01 | locus YDR388W, stronger effect = lower value 1 | locus YDR392W, strain spt3, stronger effect = lower value 1.03 | locus YDR502C, strain sam2, stronger effect = lower value 1.02 | locus YEL003W, strain gim4, stronger effect = lower value 1.02 | locus YEL037C, strain rad23, stronger effect = lower value 1.02 | locus YEL061C, strain CIN8 (second series), stronger effect = lower value 1.03 | locus YEL061C, strain CIN8, stronger effect = lower value 1.01 | locus YER015W, strain faa2, stronger effect = lower value 1.01 | locus YER016W, strain bim1, stronger effect = lower value 1.03 | locus YER110C, stronger effect = lower value 1 | locus YER111C, strain swi4, stronger effect = lower value 1.02 | locus YER155C, strain BEM2 (second series), stronger effect = lower value 1.08 | locus YER155C, strain BEM2, stronger effect = lower value 1.02 | locus YER167W, strain BCK2, stronger effect = lower value 1.02 | locus YFR010W, strain ubp6, stronger effect = lower value 1.02 | locus YGL078C, strain dbp3, stronger effect = lower value 0.987 | locus YGL086W, strain mad1, stronger effect = lower value 1 | locus YGL167C, strain pmr1, stronger effect = lower value 1.03 | locus YGL173C, strain kem1, stronger effect = lower value 1.02 | locus YGL227W, strain vid30, stronger effect = lower value 1.02 | locus YGL240W, strain doc1, stronger effect = lower value 1.03 | locus YGL248W, strain PDE1, stronger effect = lower value 1.01 | locus YGL253W, strain hxk2, stronger effect = lower value 0.963 | locus YGR078C, strain PAC10, stronger effect = lower value 1.01 | locus YGR135W, strain pre9, stronger effect = lower value 0.989 | locus YGR229C, strain SMI1, stronger effect = lower value 1.03 | locus YGR252W, strain gcn5, stronger effect = lower value 1.04 | locus YHR013C, strain ard1, stronger effect = lower value 1.03 | locus YHR027C, strain rpn1, stronger effect = lower value 1.02 | locus YHR030C, strain SLT2, stronger effect = lower value 1.01 and 0.976 | locus YHR079C, strain IRE1 (second series), stronger effect = lower value 0.986 | locus YHR079C, strain IRE1, stronger effect = lower value 0.978 | locus YHR094C, strain hxt1, stronger effect = lower value 0.991 | locus YHR129C, strain ARP1, stronger effect = lower value 1.01 | locus YHR142W, strain chs7, stronger effect = lower value 1 | locus YHR200W, strain rpn10, stronger effect = lower value 0.994 | locus YIL066C, strain RNR3, stronger effect = lower value 1.01 | locus YIL073C, strain SPO22, stronger effect = lower value 0.966 | locus YIL125W, strain kgd1, stronger effect = lower value 1.01 | locus YIR030C, strain dcg1, stronger effect = lower value 0.992 | locus YJL092W, strain hpr5, stronger effect = lower value 1.02 | locus YJL095W, strain BCK1 (second series), stronger effect = lower value 1.02 | locus YJL095W, strain BCK1, stronger effect = lower value 1.01 and 0.989 | locus YJL115W, strain asf1, stronger effect = lower value 1.03 | locus YJL129C, strain trk1, stronger effect = lower value 1.01 | locus YJL134W, strain LCB3, stronger effect = lower value 1.01 | locus YJL154C, strain vps35, stronger effect = lower value 1.02 | locus YJL164C, strain tpk1, stronger effect = lower value 1 | locus YJL166W, strain qcr8, stronger effect = lower value 1.02 | locus YJL168C, strain set2, stronger effect = lower value 1 | locus YJL187C, strain SWE1 (second series), stronger effect = lower value 1.01 | locus YJL187C, strain SWE1, stronger effect = lower value 1.03 | locus YJR043C, strain POL32, stronger effect = lower value 0.988 | locus YJR066W, strain TOR1, stronger effect = lower value 0.968
